TDP1 cell noCPT – qHTS for Inhibitors of human tyrosyl-DNA phosphodiesterase 1 (TDP1): qHTS in cells in absence of CPT; DT40 Tdp1-/- hTDP1 cells, no CPT, ATP luminescence, 48 h; 420,000 tested, 15% active; Potency, µM (series often up to 46.2 µM), hits mostly inhibitors; also: nearly all actives have a fitted effect of over 55% in size
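Stably hTDP1-transfected Tdp1-null chicken DT40 cells were treated with library compounds minus camptothecin and grown for at least 48 hr at 37 °C, after which cellular ATP was quantified by luminescence.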
VP16 counter – VP16 counterscreen qHTS for inhibitors of ROR gamma transcriptional activity. Potency, µM (doses to about 53.6 µM), most hits filed as inhibitors. 310,000 tested, 3.5% active. Drosophila S2 Gal4-VP16 UAS-luciferase, luminescence, 20 h;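 also: Gal4-VP16 expression switched on by copper sulfate through the metallothionein promoter; nearly all actives have a fitted effect of over 50% in size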
RORgamma inh – qHTS for inhibitors of ROR gamma transcriptional activity; Nuclear receptor ROR-gamma (Mus musculus), P51450; Drosophila S2 Gal4-RORgamma UAS-luciferase reporter, 20 h; Potency, µM (series often up to 53.6 µM), actives largely listed as inhibitors; 310,000 tested, 5.4% active; also: nearly all actives have a fitted effect of over 60% in size
Target sequence (P51450 whole entry, looked up, the tested form may be a part): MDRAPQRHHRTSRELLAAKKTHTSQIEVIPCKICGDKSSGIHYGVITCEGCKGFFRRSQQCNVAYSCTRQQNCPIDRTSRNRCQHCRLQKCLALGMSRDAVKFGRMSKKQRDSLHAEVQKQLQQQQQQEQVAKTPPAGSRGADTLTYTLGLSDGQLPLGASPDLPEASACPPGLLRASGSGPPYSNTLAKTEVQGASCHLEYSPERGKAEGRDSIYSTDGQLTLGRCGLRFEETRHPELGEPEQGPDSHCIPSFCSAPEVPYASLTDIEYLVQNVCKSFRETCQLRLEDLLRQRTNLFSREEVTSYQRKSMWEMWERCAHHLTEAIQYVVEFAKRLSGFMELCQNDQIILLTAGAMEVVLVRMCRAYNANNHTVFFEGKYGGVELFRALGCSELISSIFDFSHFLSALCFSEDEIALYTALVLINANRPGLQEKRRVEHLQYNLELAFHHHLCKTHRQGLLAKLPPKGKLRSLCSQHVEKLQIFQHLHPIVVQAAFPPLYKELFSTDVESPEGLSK
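A Gal4/UAS one-hybrid system in insect cells: metallothionein-promoter Gal4–ROR gamma fusion plus Photinus luciferase reporter. Copper sulfate 700 uM final, 20 hr ambient incubation, luminescent detection after 10 min with reagent.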
DT40 TDP1 CPT – qHTS for Inhibitors of human tyrosyl-DNA phosphodiesterase 1 (TDP1): qHTS in cells in presence of CPT. chicken DT40 Tdp1-/-;hTDP1 cells + 20 nM CPT, ATP luminescence, 48 h. AID 686979, 2013. 420,000 tested, 12% active. Potency, µM (top dose mostly 46.2 µM), most hits filed as inhibitors; also: nearly all actives have a fitted effect of over 55% in size
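Cell growth measured by CellTiter-Glo luminescence after a minimum 48 h, 37 C compound exposure with 20 nM CPT in Tdp1-knockout DT40 cells stably expressing hTDP1, seeded 400/well; qHTS titration format.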
ELG1 DNA repair – qHTS screen for small molecules that inhibit ELG1-dependent DNA repair in human embryonic kidney (HEK293T) cells expressing luciferase-tagged ELG1; HEK293T ELG1-luciferase reporter, luminescence, 16 h; DNA damage induced by 5-fluorouridine; Potency, µM (titrated, usually from 46.1 µM), usual class: inhibitors; 330,000 tested, 2.3% active; AID 504467, 2011; also: nearly all actives have a fitted effect of over 55% in size
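5-Fluorouridine DNA damage + compound/DMSO, 2,000 cells/well, 16 h, 37 °C/5% CO2. ONE-Glo, 30 min RT, luminescence. Readout = decrease in reporter signal.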
IL1B secr inh – qHTS for Inhibitors of Inflammasome Signaling: IL-1-beta AlphaLISA Primary Screen; 360,000 tested, 4.7% active; AID 743279, 2014; activity change, % at 57.5 µM; THP-1 LPS/ATP IL-1B secretion, AlphaLISA, 16 h; hits give low values; in the data active = activity change below about -50%; inconclusive = mostly about -30% to -49%
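THP-1 cells pretreated 1 hr with compounds (up to 57.5 uM final), then stimulated with LPS (250 ng/mL final) plus ATP (1.25 mM final); secreted IL-1B measured by AlphaLISA after 16 hr, decreased signal indicating inhibition.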
Numbers stand for hits; [ ] = remark or other dose. The list is not random: actives were taken first. Their share in the collection is about 21%. Unless noted, calls follow the shape of the dose curve; as a rule, active = well fitted curve in the direction sought with a large enough effect; inconclusive = small, poorly fitted or top-dose-only effect, or another doubt; inactive = no such curve, though single readings can be large; an effect the other way counts as inactive or inconclusive.

Screening CCOC(=O)N/N=C1/C[C@@H](O)[C@@H](O)[C@@H]2[C@@H]3C(=O)N(c4cccc(Oc5ccccc5)c4)C(=O)[C@H]3CC[C@@H]12 returned VP16 counter inactive[10 µM] and RORgamma inh inactive[10 µM].
`CN(Cc1ccccc1)C(=O)c1ccccc1C(=O)OCC(=O)N(Cc1ccccc1)C(C)(C)C` gave TDP1 cell noCPT 15µM, DT40 TDP1 CPT 23µM, ELG1 DNA repair inconclusive and IL1B secr inh -50.
For Cc1cc(C)cc(NS(=O)(=O)c2ccc(-c3cnc(C4CC4)o3)cc2)c1 the results were TDP1 cell noCPT 0.82µM, VP16 counter inconclusive, RORgamma inh inconclusive, DT40 TDP1 CPT 0.82µM, ELG1 DNA repair inactive and IL1B secr inh inactive.
Screening COCC(=O)Nc1cc(C(=O)N2CCC(c3ccccc3)CC2)cc2nc(-c3ccccc3)n(C)c12 returned TDP1 cell noCPT inconclusive and DT40 TDP1 CPT 16.4µM.
For CC(O)(c1ccc(F)c(F)c1)c1nc(-c2ccccc2)cs1 (stereo not drawn) the results were TDP1 cell noCPT 13µM, DT40 TDP1 CPT inconclusive and IL1B secr inh inactive.
CC(=O)Nc1ccc(SCC(Cc2ccccc2)N2CCN(CCc3ccccc3)CCC2=O)cc1 (stereo not drawn) was read as VP16 counter inactive and RORgamma inh inconclusive.
`O=C(c1ccc(COc2ccc3ccccc3c2)o1)N1N=C(C(F)F)CC1(O)C(F)F` (stereo not drawn) gave TDP1 cell noCPT 21µM, VP16 counter inconclusive, RORgamma inh inconclusive, DT40 TDP1 CPT inconclusive, ELG1 DNA repair inactive and IL1B secr inh inactive.
`Cc1ccc(NC(=O)N2CCC(CN3CCCC3)CC2)c(C)c1` gave TDP1 cell noCPT inactive and DT40 TDP1 CPT inactive.
Screening O=C(Cn1nnc2ccccc21)Nc1ccccc1[N+](=O)[O-] returned TDP1 cell noCPT inactive, VP16 counter inactive, RORgamma inh inactive, DT40 TDP1 CPT inactive, ELG1 DNA repair inactive and IL1B secr inh -79.
`CC(=O)Nc1ccc(-c2ccnc3c2CC(C)(C(=O)NCc2ccncc2)O3)cc1` (stereo not drawn) gave TDP1 cell noCPT inactive, DT40 TDP1 CPT inactive and IL1B secr inh inactive.
`COC(=O)c1ccc2nc(-c3ccc(C)cc3)c(Cc3ccc(C)cc3)n2c1` gave TDP1 cell noCPT 16.4µM, DT40 TDP1 CPT inconclusive and IL1B secr inh inactive.
Cc1ccc(Cl)cc1NC(=O)c1cnn2c1NC(c1ccco1)CC2C(F)(F)F (stereo not drawn) was read as TDP1 cell noCPT inconclusive, VP16 counter inactive, RORgamma inh inactive, DT40 TDP1 CPT inconclusive, ELG1 DNA repair 18µM and IL1B secr inh inconclusive.
Screening CC(C)Cn1nnnc1S(=O)(=O)CC#N returned VP16 counter inactive and RORgamma inh inactive.
FC(F)(F)c1ccccc1NC(=S)Nc1cccc(Cl)c1 was read as TDP1 cell noCPT inconclusive, VP16 counter inactive, RORgamma inh inconclusive, DT40 TDP1 CPT inactive, ELG1 DNA repair inactive and IL1B secr inh inactive.
For COc1cc(/C=N/NC(=S)NCCc2ccccc2)cc(OC)c1OC the results were TDP1 cell noCPT 16µM, VP16 counter inconclusive, RORgamma inh 13µM, DT40 TDP1 CPT 26µM, ELG1 DNA repair inconclusive and IL1B secr inh inactive.
Screening C/C=C(\C)C(=O)N1CC2(CC(c3cccc(NC(=O)COc4ccc(Cl)cc4)c3)=NO2)C[C@@H]1C(N)=O (stereo partly drawn) returned TDP1 cell noCPT inconclusive, VP16 counter inactive, RORgamma inh inactive, DT40 TDP1 CPT inactive, ELG1 DNA repair inactive and IL1B secr inh inactive.
Screening CC(=O)N1CCN(S(=O)(=O)c2cccc(C(=O)OCc3ccc(F)cc3)c2)CC1 returned TDP1 cell noCPT 18µM, DT40 TDP1 CPT inconclusive and IL1B secr inh inactive.
Screening COc1ccc2c(C)nc(Nc3nc(C)cc(C)n3)nc2c1 returned TDP1 cell noCPT 3.3µM, VP16 counter 1.3µM, RORgamma inh 0.25µM, DT40 TDP1 CPT 2.9µM, ELG1 DNA repair inconclusive and IL1B secr inh inactive.
Screening COC(=O)c1ccccc1N(Cc1ccccc1)S(C)(=O)=O returned TDP1 cell noCPT inactive, VP16 counter inactive, RORgamma inh inactive, DT40 TDP1 CPT inactive, ELG1 DNA repair inactive and IL1B secr inh inactive.
Screening COc1ccc(-n2nnnc2SCC(=O)Nc2ccccc2N2CCOCC2)cc1OC returned TDP1 cell noCPT inactive, VP16 counter inconclusive, RORgamma inh inactive, DT40 TDP1 CPT inactive, ELG1 DNA repair inactive and IL1B secr inh inactive.
For COc1cccc(C2c3cc4c(cc3OC(C)(N3CCCC3)C2C)OCO4)c1O (stereo not drawn) the results were TDP1 cell noCPT 10µM, DT40 TDP1 CPT 13µM and IL1B secr inh -66.
CC(C)(C)c1ccc(C(=O)N/C(=C\c2cccc([N+](=O)[O-])c2)C(=O)Nc2cccc(C(=O)O)c2)cc1 was read as TDP1 cell noCPT inactive, DT40 TDP1 CPT inactive, ELG1 DNA repair inactive and IL1B secr inh inactive.
Screening O=C(Nc1ccc(F)cc1)c1nc[nH]c1C(=O)Nc1ccc([N+](=O)[O-])cc1 returned TDP1 cell noCPT 14.6µM, VP16 counter 7.08µM, RORgamma inh 5.01µM, DT40 TDP1 CPT inconclusive, ELG1 DNA repair inactive and IL1B secr inh inactive.
For Cc1ccc(-c2nc3ccc(C)cn3c2Cc2ccsc2)cc1 the results were TDP1 cell noCPT 14.6µM, DT40 TDP1 CPT inconclusive and IL1B secr inh inactive.
For Cc1cc(NC(=O)CCN2CCN(C)CC2)ccc1Br the results were TDP1 cell noCPT inactive, VP16 counter inactive, RORgamma inh inactive, DT40 TDP1 CPT inactive, ELG1 DNA repair inactive and IL1B secr inh inactive.
For Cc1n[nH]c(C)c1CCc1nc2c3ccccc3nc(SCC(=O)Nc3ccc(F)cc3)n2n1 the results were TDP1 cell noCPT 29µM and DT40 TDP1 CPT 18µM.
`CCOC(=O)[C@H]1[C@H]2COc3ccc(Cl)cc3[C@@H]2N2C(=O)CN(Cc3ccc(OC)cc3)C(=O)[C@@]12C` gave TDP1 cell noCPT 18µM, DT40 TDP1 CPT inconclusive, ELG1 DNA repair inconclusive and IL1B secr inh inactive.
`CC(C)(C)C1CCc2sc(-c3nnc(CCl)o3)cc2C1` (stereo not drawn) gave TDP1 cell noCPT inconclusive, VP16 counter inactive, RORgamma inh inactive, DT40 TDP1 CPT inconclusive, ELG1 DNA repair inconclusive and IL1B secr inh inconclusive.

High-throughput results deposited in PubChem by National Center for Advancing Translational Sciences (NCATS).
